Screens deposited in PubChem by National Center for Advancing Translational Sciences (NCATS).
This excerpt belongs to a sample that is enriched for hits.
NTMT1 inhibitor: NTMT1 methyltransferase inhibition | Q9BV86 | Potency, µM (highest dose often 114 µM), for the others: top-dose activity change, negative = inhibition, actives largely listed as inhibitors | AID 1645870 | NTMT1 MTase-Glo SAH luminescence, purified enzyme | 59,000 tested, 2.5% active;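 note: potency is the fitted concentration of half-maximal effect; plate controls were DMSO vehicle for no effect and no enzyme for full effect; nearly all actives have a fitted effect of over 65% in size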
p53null 39C kill: selectivity test: cytotoxicity in p53 null cells, nonpermissive temperature; H1299 p53-null (neo) cells, 39C, ATPlite viability, 24 h; Potency, µM (top dose mostly 46.1 µM), inactives show at the top dose activity, negative = cell killing, actives largely listed as cytotoxic; 55,000 tested, 0.97% active; AID 904;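 note: potency is the fitted concentration of half-maximal effect; 0% = DMSO only and -100% = full killing by 100 µM tamoxifen; nearly all actives have a fitted effect of over 50% in size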
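ATP-luminescence viability readout (ATPlite, 20 min RT) after 24 hr compound treatment at 39C of H1299-neo or H1299-p53A138V cells; titration up to 46 uM; normalized to DMSO and 100 uM tamoxifen; Hill-fit AC50.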
GALC G270D up: enhancers of human galactocerebrosidase G270D mutant activity in cells; AID 1159614; P54803; Potency, µM (titrated, usually from 57.5 µM), hits mostly activators; 45,000 tested, 0.1% active; 145M-Twi-hGALC-G270D cells (Twitcher mouse brain line with human GALC G270D), HMU-beta-Gal fluorescence, 48 h; note: potency is the fitted concentration of half-maximal effect; 0% is about no effect; nearly all actives have a fitted effect of over 65% in size
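Fluorescence readout: HMU-β-gal cleavage by mutant GALC (0.1 mM final, citrate/phosphate pH 5.2 with 1 mg/mL taurocholate), stopped with carbonate/bicarbonate plus Triton X-100. Cells: murine Twitcher 145M-Twi expressing human G270D GALC; qHTS for activators.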
FH mod: Identification of activators of human fumarate hydratase by quantitative high-throughput screening | 54,000 tested, 0.22% active | Potency, µM (top dose mostly 79.9 µM), for the others: at the highest dose activity change, negative = inhibition, actives largely listed as inhibitors | FH coupled MDH/diaphorase resazurin fluorescence, 15 min | Fumarate hydratase, mitochondrial (Homo sapiens), P07954 | AID 1347055, 2019; note: potency is the fitted concentration of half-maximal effect; % is set by controls: 0 for no effect and ±100 for the full control effect; the screen sought activators but most active calls are inhibition curves; nearly all actives have a fitted effect of over 45% in size
Target sequence (P07954 whole entry, looked up): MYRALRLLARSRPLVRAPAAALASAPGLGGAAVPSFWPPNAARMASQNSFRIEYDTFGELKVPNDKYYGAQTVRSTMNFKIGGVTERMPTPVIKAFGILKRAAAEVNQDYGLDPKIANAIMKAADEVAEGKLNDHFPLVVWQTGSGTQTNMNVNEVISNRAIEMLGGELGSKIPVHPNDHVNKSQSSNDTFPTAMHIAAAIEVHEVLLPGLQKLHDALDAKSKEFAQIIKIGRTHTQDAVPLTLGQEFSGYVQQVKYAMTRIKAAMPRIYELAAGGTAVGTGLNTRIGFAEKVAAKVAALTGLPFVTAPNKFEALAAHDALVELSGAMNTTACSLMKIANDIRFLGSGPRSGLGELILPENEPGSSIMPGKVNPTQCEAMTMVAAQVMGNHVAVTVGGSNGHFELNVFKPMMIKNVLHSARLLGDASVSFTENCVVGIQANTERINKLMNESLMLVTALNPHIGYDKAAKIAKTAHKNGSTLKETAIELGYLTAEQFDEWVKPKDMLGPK
p53null 32C kill: p53 null cell cytotoxicity, permissive temperature | AID 903 | H1299-neo p53 null cells, ATP luminescence, 24 h, 32C | 55,000 tested, 0.62% active | Potency, µM (doses to about 46.1 µM), inactives show at the top dose activity change, negative = cytotoxicity, hits mostly cytotoxic;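 note: potency is the fitted concentration of half-maximal effect; 0% = DMSO only and -100% = full killing by 100 µM tamoxifen; nearly all actives have a fitted effect of over 55% in size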
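ATP-content luminescence in p53-null H1299-neo cells after 24 h compound exposure (up to 46 uM) at 32C permissive temperature; 0% and 100% killing set by DMSO and 100 uM tamoxifen; Hill-equation AC50.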
NNMT counter: counter-screen for NTMT1 inhibitors: human NNMT inhibition; shares compounds with NTMT1 inhibitor; NNMT MTase-Glo luminescence, SAH detection; Potency, µM (doses to about 57.1 µM), inactives show at the highest dose activity, negative = inhibition, most hits filed as inhibitors; 120 tested, 10% active; AID 1645878
Numbers without * were called inactive; [ ] = another dose, or the depositor's remark. Calls come from the whole dose curve; as a rule, active = well fitted curve in the direction sought with a large enough effect; inconclusive = small, poorly fitted or top-dose-only effect, or another doubt; inactive = no such curve, though single readings can be large; an effect the other way counts as inactive or inconclusive.

CCc1nc(C(N)=O)c(Nc2ccc(N3CCC(N4CCN(C)CC4)CC3)c(OC)c2)nc1NC1CCOCC1 was read as NTMT1 inhibitor 20µM*, FH mod -1.4%[53.3 µM] and NNMT counter -16.4%[38.3 µM].
`CN1CCN(Cc2ccc(Nc3ncc(Cl)c(Nc4ccccc4S(=O)(=O)N(C)C)n3)cc2)CC1` gave NTMT1 inhibitor inconclusive and FH mod 0.4%[13.5 µM].
For Nc1ccc2nc(-c3cccs3)[nH]c2c1 the results were p53null 39C kill -20.4% and p53null 32C kill inconclusive.
`Cc1ccccc1-c1nc2ccccc2[nH]1` gave p53null 39C kill -1.2% and p53null 32C kill -14.6%.
Screening C=C1CC[C@@]2(OC1)O[C@H]1CC3C4CC=C5C[C@@H](O[C@@H]6O[C@@H](C)[C@H](O)[C@@H](O)[C@H]6O)C[C@@H](O[C@@H]6O[C@H](C)[C@H](O)[C@H](O)[C@H]6O[C@@H]6O[C@@H](C)[C@H](O)[C@@H](O)[C@H]6O)[C@]5(C)C4CC[C@]3(C)[C@H]1[C@@H]2C (some centres not stated) returned NTMT1 inhibitor -6.0%[12.6 µM] and FH mod -2.9%[20.6 µM].
For Cc1cccc(Cn2c(C)c(C)c3cc(C(=O)NCc4ccc(C)o4)ccc32)c1 the results were NTMT1 inhibitor -20.8%, p53null 39C kill 6.6%, GALC G270D up inactive, FH mod inconclusive and p53null 32C kill 21.1%.
C[C@@H](Oc1cc(-c2cnn(C3CCNCC3)c2)cnc1N)c1c(Cl)ccc(F)c1Cl was read as NTMT1 inhibitor 17.8µM*, FH mod -8.0% and NNMT counter inconclusive.
For CC12CCC3c4ccc(O)cc4CCC3C1CC(OC1OC(C(=O)O)C(O)C(O)C1O)C2O (configuration not stated) the results were NTMT1 inhibitor 15.5%[57.5 µM] and FH mod -0.5%.
C/C=C/c1ccc2oc(-c3ccc(O)c(OC)c3)c(C)c2c1 was read as NTMT1 inhibitor 4.3%[57.5 µM], FH mod inconclusive and NNMT counter -8.9%.
Screening O=C(Cn1nc(C2CCCCC2)ccc1=O)NCCc1ccccc1 returned NTMT1 inhibitor -9.0%.
Screening Nc1nonc1C(=Nc1ccc(F)c(Cl)c1)NO returned NTMT1 inhibitor 10.7%[57.5 µM] and FH mod -3.5%.
Screening Nc1[nH]nc2nnc(-c3c(-c4ccccc4)nn4ccccc34)cc12 returned NTMT1 inhibitor 8.91µM*, FH mod 2.0% and NNMT counter 11.2µM*.
CCCCOc1cccc(C(=O)N(Cc2ccc(C)o2)c2ccccn2)c1 was read as NTMT1 inhibitor -11.4%, p53null 39C kill -7.5%, GALC G270D up inactive, FH mod -3.4% and p53null 32C kill 17.7%.
Screening CN(C)c1ccc2c(c1)OC(N)=C(C#N)C2c1cccc(C(F)(F)F)c1 (configuration not stated) returned NTMT1 inhibitor -12.6%[57.5 µM] and FH mod inconclusive.
For COc1cc(Nc2c(C#N)cnc3cc(OCCCN4CCN(C)CC4)c(OC)cc23)c(Cl)cc1Cl the results were NTMT1 inhibitor 7.94µM*, GALC G270D up inactive, FH mod -16.8% and NNMT counter 20µM*.
Screening Cc1ccc(-c2nc3ccccc3[nH]2)cc1NC(=O)COc1cccc(C)c1C returned NTMT1 inhibitor -15.8%, p53null 39C kill inconclusive, GALC G270D up inactive, FH mod 11.8% and p53null 32C kill -18.4%.
Screening O=C(NC1(c2ccccc2)CC1)c1c(CN2CCC(N3CCCCC3)CC2)c(-c2cccc(C(F)(F)F)c2)nc2cc(Br)ccc12 returned NTMT1 inhibitor 5.9%[57.5 µM] and FH mod -2.0%.
Oc1ccc([C@H]2COc3cc(O)ccc3C2)cc1 was read as NTMT1 inhibitor -3.0%[57.5 µM] and FH mod -4.5%.
For Nc1ccc(C(=O)O)c(O)c1 the results were NTMT1 inhibitor 35.5%[57.5 µM], GALC G270D up inactive and FH mod -7.2%[53.3 µM].
`Cc1ccc(-n2nc(C(=O)N3CCN(c4cccc(C(F)(F)F)c4)CC3)c(=O)n(C)c2=O)cc1` gave NTMT1 inhibitor inconclusive, p53null 39C kill 30.2%, GALC G270D up inactive, FH mod -28.1% and p53null 32C kill 34.2%.
For Cc1ccc(S(=O)(=O)Nc2cc(C(=O)Nc3nc(-c4ccccc4)cs3)ccn2)cc1 the results were NTMT1 inhibitor -3.0%[57.5 µM].
For C[N+]1(CC2COC(c3ccccc3)(c3ccccc3)O2)CCCCC1 (configuration not stated) the results were NTMT1 inhibitor inconclusive, GALC G270D up inactive, FH mod 0.3%[20.6 µM] and NNMT counter -17.8%[28.6 µM].
For COc1ccc2cc3c(NC(=O)c4ccco4)nn(C)c3nc2c1 the results were NTMT1 inhibitor -11.4%[57.5 µM], FH mod -8.4% and NNMT counter -12.0%.
For O=C1C=CC2OC(c3ccccc3)C(O)C2O1 (configuration not stated) the results were NTMT1 inhibitor 14.6%[57.5 µM] and FH mod 0.1%.
`Cc1ccccc1OCCCSc1nc2ccccc2[nH]1` gave p53null 39C kill 13.6%.
Screening CCc1ccc2nc(N3CCN(C(=O)c4ccco4)CC3)sc2c1 returned NTMT1 inhibitor -17.1%, p53null 39C kill -11.9%, GALC G270D up inactive, FH mod -4.8% and p53null 32C kill -28.6%.
Screening CCn1c(=O)n([C@H]2CCCN(c3nccc(-c4cc5ccccc5o4)n3)C2)c2ccccc21 returned NTMT1 inhibitor 3.2%[57.5 µM] and FH mod 0.5%.
For C[C@@H](Oc1cc(-n2cnc3ccc(OC4CCN(C)CC4)cc32)sc1C(N)=O)c1ccccc1C(F)(F)F the results were NTMT1 inhibitor 2.24µM*, FH mod -11.0% and NNMT counter inconclusive.
`Cc1ccc(N2CCC(CNc3nc(-c4ccccc4C(C)C)ncc3C)CC2)cn1` gave NTMT1 inhibitor -8.7%.
For N#Cc1ccc(Nc2nc(-c3ccc(O)cc3O)cs2)cc1C(F)(F)F the results were NTMT1 inhibitor inconclusive, FH mod inconclusive and NNMT counter -28.1%.
`CCN1CCC(n2cc(CNc3cc(Cl)c4ncc(C#N)c(Nc5ccc(F)c(Cl)c5)c4c3)nn2)CC1` gave NTMT1 inhibitor 2.51µM*, FH mod -8.7% and NNMT counter inconclusive.
